In the library only some 3.2% were active in any assay of this set; here they are far more common.
p53null 39C kill: kills p53 null cells at the nonpermissive temperature; AID 904; H1299 p53-null (neo) cells, 39C, ATPlite viability, 24 h; Potency, µM (series often up to 46.1 µM), for the others: top-dose activity, negative = cell killing, usual class: cytotoxic; 0.97% of 55,000 active;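 note: potency is the fitted concentration of half-maximal effect; 0% = DMSO only and -100% = full killing by 100 µM tamoxifen; nearly all actives have a fitted effect of over 50% in size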
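H1299 lung cancer cells, p53-null (H1299-neo) or expressing p53 A138V (H1299-p53A138V), were plated overnight at 37C, then exposed to compounds at up to 46 uM for 24 hr at 39C. Viability was read by ATP-based luminescence.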
S16 viability: toxic to S16 Pmp22-F2sN Schwann cells; S16 Pmp22-F2sN Schwann cells viability, CellTiter-Glo, 24 h; Potency, µM (doses to about 57.5 µM), for inactives: at the highest dose activity change, negative = cytotoxicity, hits mostly cytotoxic; 0.48% of 43,000 active; AID 1508642; note: potency is the fitted concentration of half-maximal effect; % is set by controls: 0 for no effect and ±100 for the full control effect; nearly all actives have a fitted effect of over 65% in size
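S16 Schwann cells carrying the Pmp22-F2sN reporter, seeded in 1536-well format, were exposed to library compounds for 24 h at 37C. Viability was read as CellTiter-Glo luminescence after 15 min at room temperature.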
p53null 32C tox: p53 null cell cytotoxicity, permissive temperature; H1299-neo p53 null cells, ATP luminescence, 24 h, 32C; 0.62% of 55,000 active; Potency, µM (top dose mostly 46.1 µM), without a hit: top-dose activity change, negative = cytotoxicity, usual class: cytotoxic;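 note: potency is the fitted concentration of half-maximal effect; 0% = DMSO only and -100% = full killing by 100 µM tamoxifen; nearly all actives have a fitted effect of over 55% in size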
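H1299-neo, 600 cells/well; overnight 37C; cpd up to 46 uM, 24 h at 32C; ATPlite luminescence after 20 min RT; normalized to DMSO (0%) and tamoxifen 100 uM (100% kill); Hill-fit AC50.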
pS6 MEF inh: mTORC1 pathway inhibition measured by phospho-rpS6; AID 493208; 0.78% of 44,000 active; Potency, µM (highest dose often 38.3 µM), without a hit: at the highest dose activity change, negative = inhibition, hits mostly inhibitors; Tsc2-/- p53-/- MEF, phospho-rpS6 immunofluorescence/PI, 24 h;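 note: potency is the fitted concentration of half-maximal effect; plate controls were DMSO for no effect and rapamycin for full effect; nearly all actives have a fitted effect of over 50% in size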
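Readout is phospho-S6 Alexa 488 signal normalized to PI per well, reported as % active cells with thresholds set from rapamycin (7.5 nM) and DMSO controls. Cells: Tsc2-/-, p53-/- MEFs, 24 hrs compound at 37 C; PI cell number serves as viability.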
PMP22 txn: modulates PMP22 transcription in S16 Schwann cells; S16 Pmp22-F2sN Schwann cells (luciferase reporters placed in the Pmp22 gene), FLuc/NLuc coincidence luminescence, 24 h; Potency, µM (series often up to 57.5 µM), for inactives: at the highest dose activity change, negative = inhibition, hits mostly inhibitors; 2% of 43,000 active; AID 1508649; active = clear falling dose curves in both reporters; inconclusive = both reporters move, but less clearly or upward; inactive = either reporter flat; the % is the NLuc reporter signal; note: potency is the fitted concentration of half-maximal effect; % is set by controls: 0 for no effect and ±100 for the full control effect
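Reporter cells (S16 Pmp22-F2sN, 500–1,000 per well) exposed to compounds for 24 h, 37C, 5% CO2; lysis with FLuc read after 10 min, then Stop&Glo and NLuc read after 10 min.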
NLuc saturating: NanoLuc enzyme inhibition artifact for PMP22 screen; shares compounds with PMP22 txn; Secreted NLuc enzyme (filtered S16 cell medium), Nano-Glo luminescence; Potency, µM (titrated, usually from 57.5 µM), for inactives: at the top dose activity change, negative = inhibition, hits mostly inhibitors; 4% of 690 active; note: potency is the fitted concentration of half-maximal effect; % is set by controls: 0 for no effect and ±100 for the full control effect
NLuc Km counter: counter-screen for PMP22 expression modulators: NanoLuc inhibition at Km; secreted NLuc enzyme, coelenterazine luminescence, Km conditions; shares compounds with PMP22 txn; 5% of 690 active; Potency, µM (doses to about 57.5 µM), for inactives: at the highest dose activity change, negative = inhibition, usual class: inhibitors; note: potency is the fitted concentration of half-maximal effect; % is set by controls: 0 for no effect and ±100 for the full control effect
FLuc ctr PMP22: inhibits firefly luciferase, PMP22 counter-screen | shares compounds with PMP22 txn | purified P. pyralis FLuc, luminescence, 10 min | Potency, µM (series often up to 57.5 µM), inactives show at the highest dose activity, negative = inhibition, most hits filed as inhibitors | 690 tested, under 10 active | AID 1508640; note: % of control where 0% means no effect
Target sequence (P08659 whole entry, looked up): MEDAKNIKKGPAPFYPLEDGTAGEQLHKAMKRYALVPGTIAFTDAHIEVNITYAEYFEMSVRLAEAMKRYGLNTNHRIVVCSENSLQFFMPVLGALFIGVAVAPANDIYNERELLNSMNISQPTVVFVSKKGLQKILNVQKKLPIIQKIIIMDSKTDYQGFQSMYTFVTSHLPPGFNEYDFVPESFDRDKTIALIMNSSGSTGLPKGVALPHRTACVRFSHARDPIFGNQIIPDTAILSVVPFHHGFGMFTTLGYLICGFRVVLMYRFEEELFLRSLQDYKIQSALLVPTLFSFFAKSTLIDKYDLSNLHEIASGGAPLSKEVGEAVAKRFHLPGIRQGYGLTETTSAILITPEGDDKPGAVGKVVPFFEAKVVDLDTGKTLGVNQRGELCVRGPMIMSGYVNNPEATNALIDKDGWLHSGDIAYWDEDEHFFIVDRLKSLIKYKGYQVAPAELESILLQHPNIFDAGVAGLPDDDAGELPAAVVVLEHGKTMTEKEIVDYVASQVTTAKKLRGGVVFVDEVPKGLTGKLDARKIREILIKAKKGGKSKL
S16 viab conf: S16 Schwann cell cytotoxicity, confirmatory; S16 Schwann cells viability, CellTiter-Glo ATP luminescence, 24 h; shares compounds with PMP22 txn; AID 1508641; Potency, µM (series often up to 57.5 µM), for the others: top-dose activity change, negative = viability loss, actives largely listed as cytotoxic; 7% of 690 active; note: potency is the fitted concentration of half-maximal effect; % is set by controls: 0 for no effect and ±100 for the full control effect
PMP22 txn conf: confirmation of modulators of PMP22 gene transcription in S16 cells | shares compounds with PMP22 txn | S16 Schwann cells Pmp22-F2sN, dual luciferase, 24 h | Potency, µM (titrated, usually from 57.5 µM), inactives show top-dose activity change, negative = inhibition, most hits filed as inhibitors | 22% of 690 active | AID 1508646; active = clear falling dose curves in both reporters; inconclusive = both reporters move, but less clearly or upward; inactive = either reporter flat; the % is the FLuc reporter signal; note: potency is the fitted concentration of half-maximal effect
PMP22 prot conf: confirmation of modulators of rat PMP22 protein expression | 95 tested, under 10 active | S16 Schwann cells Pmp22-HiBiT, luminescence, 48 h | Potency, µM (top dose mostly 27.9 µM), without a hit: top-dose activity change, negative = inhibition, hits mostly inhibitors | shares compounds with PMP22 txn
* hit, by the source's call; u = inconclusive; x = not tested or not shown. Unless noted, calls come from the whole dose curve; as a rule, active = well fitted curve in the direction sought with a large enough effect; inconclusive = small, poorly fitted or top-dose-only effect, or another doubt; inactive = no such curve, though single readings can be large; an effect the other way counts as inactive or inconclusive.

SMILES	p53null 39C kill	S16 viability	p53null 32C tox	pS6 MEF inh	PMP22 txn	NLuc saturating	NLuc Km counter	FLuc ctr PMP22	S16 viab conf	PMP22 txn conf	others
COc1ccc(-c2nc(S(=O)(=O)c3ccc(C)cc3)c(NCc3ccccc3)o2)cc1	17%	-1%	6%	-7%	u	x	x	x	x	x
Cn1c(=O)[nH]c(=O)c2c1nc1n(CCO)c(-c3ccccc3)cn21	14%	2%	-4%	12%	u	x	x	x	x	x
O=C(NCCCN1CCN(c2ccccc2)CC1)c1ccc2nc(Cc3ccccc3)oc2c1	-19%	u	-8%	0%	u	x	x	x	x	x
Cc1cccc(NC(=O)Cn2c(=O)oc3cc(S(=O)(=O)NCc4ccccc4)ccc32)c1	-7%	-10%	u	0%	11µM*	-2%	-18%	5%	-3%	-16%
CCOc1ccc(CNC(=O)C2Cc3ccccc3N2C(=O)CC)cc1OC (stereo unspecified)	8%	13%	2%	0%	-13%	x	x	x	x	x
COc1ccccc1CNC(=O)C1CCCN(c2nnc(-n3c(C)ccc3C)s2)C1 (stereo unspecified)	-1%	1%	0%	-1%	u	-12%	-8%	1%	14%	-28%
O=C(Cn1c(-c2cccs2)cc2cc(F)ccc21)NCCCN1CCN(c2ccc(F)cc2)CC1	2%	0%	-4%	-6%	u	x	x	x	x	x	PMP22 prot conf=3%
Cc1cccc(OCCn2c(SCC(=O)O)nc3ccccc32)c1	29%	-2%	5%	-6%	3%	x	x	x	x	x
COc1cc(C2CC(=O)Nc3cc4c(cc32)OCCO4)cc(Br)c1OC (stereo unspecified)	-9%	u	16%	u	0.67µM*	-4%	-8%	4%	-4%	u
Cc1ccc(S(=O)(=O)Cc2ccc(C(=O)N3CCN(c4cccc(C)c4C)CC3)o2)cc1	14%	-19%	9%	u	14µM*	-9%	2%	5%	-17%	u
Cn1c(=O)c2cc(C(=O)NCCCN3CCN(c4cccc(Cl)c4)CC3)sc2c2ccccc21	u	-1%	-6%	-1%	-28%	x	x	x	x	x
Cc1cc(Br)cc2c1N(Cc1ccccc1OC(C)C)C(=O)C2=O	u	u	u	u	9.5µM*	u	u	-21%	u	15µM*
CCOc1ccc2nc(N3CCCC(C(=O)NCCc4ccc(OC)cc4OC)C3)sc2c1 (stereo unspecified)	-20%	u	-4%	-11%	u	x	x	x	x	x
COc1ccc(NC(=O)c2nc(S(=O)(=O)Cc3ccc(C)cc3)ncc2Cl)cc1	u	u	-21%	3.7µM*	11µM*	-11%	-15%	3%	u	5.8µM*	PMP22 prot conf=-9%
COCCNc1oc(-c2ccc(COc3ccc(OC)cc3)o2)nc1C#N	2%	-15%	-4%	-12%	u	u	-6%	-18%	u	-11%
CCN(CC)S(=O)(=O)c1ccc(C(=O)NCCSc2c(-c3ccc(OC)cc3)[nH]c3ccccc23)cc1	14%	-15%	8%	-11%	3µM*	-24%	0%	-2%	-24%	-12%
COc1ccc(-c2cc(C(F)(F)F)nc(NCCc3ccccc3)n2)cc1OC	-8%	4%	-5%	3%	13µM*	-15%	-18%	1%	-18%	1%
CCc1ccc(-c2cc(C)no2)cc1S(=O)(=O)NCc1ccc(OC)cc1	u	2%	-19%	u	6µM*	u	u	-18%	-11%	u
Cc1ccc(N2C(=O)CSC23C(=O)N(CC(=O)NCCc2ccccc2)c2ccccc23)cc1C (stereo unspecified)	10%	-17%	17%	3%	-14%	x	x	x	x	x
Cc1c(Cl)cccc1-n1ncc(C(=O)N2CCc3ccccc3C2)c1C1CCN(C(=O)OC(C)(C)C)CC1	-14%	u	8%	-1%	u	x	x	x	x	x
